From the OligoGym collection

Each sequence was assayed against GABRP (assay: pooled miR-30 sensor sort-seq; sequence = guide strand). Settings: shRNA.
Note: reference of the scale not given here.

Sequence | sensor-assay potency score (higher = more potent)
TAGTGATCAACATTACTGGGGT | 0.2
TTACTCTCTGAAATGCTAGAGA | -0.589
TAGTCAACGTTGTCGCTGGAAA | -1.15
AAACTTGAACTTGTCGCTGGTT | 0.218
TTGCCTTCAAACACCAGCCGCT | 0.206
TTACATGCAACAGTTGTCGTGA | 0.789
TTGATGATATTAGTAATACTGA | -0.994
TAGTGTAATTTCCTGTCTCCTG | -0.339
TTCTCGGAAGACAAACTTGAAC | -1.47
ATAATCAACAATCCTGCCCATC | -0.969
AAATACAGAACATTCCTCCGAA | 0.853
TTGGACTCCACAATGTAAGTAT | 0.553
ACAAACTTGAACTTGTCGCTGG | 0.62
TTTGAATTGTGAAATAATCAAC | -1.06
TTCATTGTCAAGTCACTGTAGT | 0.147
TTACATCATTATCTTGTCCTGT | 0.386
TCAAACTGTAAGACCAATCTAG | 0.125
AACTTGAACTTGTCGCTGGTTT | -0.459

What follows are sequences tested against GALE in the same assay as above. Settings: shRNA.

Sequence | sensor-assay potency score (higher = more potent)
TCAAACTCCACAGAGCGGCCTG | -0.0381
TACACAGTGGCTGAGCTGCTGA | -1.04
TCTGTGTCATAGTCATTGCCAA | -0.861
TAAGGCTGCAATGTGGCCCTTG | 0.223
TGAAATAGCGCAGCAGCACTGC | -0.836
AACACCAGGTTCTTCACCCCGT | -0.43
TACTTTTTGAAGAGACGCTGTA | -0.402
TCTGTAATAATCCAGAGGCTTC | -1.35
TGGATGACCGCCATAAAGCTGT | -0.62
TTCCTCGATGAAGAACTTGGAC | -0.651
TTCTGCTTCTGCCAGCGCCAGA | -1.44
ATGAAGAACTTGGACTTGCCGT | -1.09
ATCCTCACACATCCTGTCCAGC | -0.56
AATAGCGCAGCAGCACTGCGTT | -1.17
TCACACATCCTGTCCAGCCCTA | -0.0923
TTCCCGTACACAGTGGCTGAGC | -0.834
TTTATTTTTAAATACTTTGGAA | -0.203
TTTTGAAGAGACGCTGTAGGGC | 0.205
TACTTTGGAAAGCTCTTTCAGA | -0.275
TAACTCTGTAATAATCCAGAGG | -0.909
TGAAGAACTTGGACTTGCCGTA | -0.185
TCGATGAAGAACTTGGACTTGC | -0.0111
